Screening results: PubChem BioAssay, National Center for Advancing Translational Sciences (NCATS)
Chronic BCR inh = inhibitors of chronic active B-cell receptor signaling; ABC-DLBCL IkBa-CBG/CBR reporter, luminescence ratio, 4 h; Potency, µM (highest dose often 46.1 µM), without a hit: top-dose activity change, negative = inhibition, most hits filed as inhibitors; 0.05% of 340,000 active; AID 493014; active = well fitted inhibition curve with a large enough effect in the signal ratio, with a control signal flat, not every such curve was filed as active; inconclusive = small, poorly fitted or top-dose-only effect, or effect the other way, or a change in a side signal; the % refers to the signal ratio;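 note: potency is the fitted concentration of half-maximal effect; plate controls were basal doxycycline-induced cells for no effect and cells given 10 µM MG132 for full effect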
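Concentration-response series (up to 46 uM) were applied to TMD8 dual-reporter cells for 4 h at 37C with doxycycline. Green/red ratio, after filter-overlap correction, defined %Activity; red signal alone was normalised to basal cells and zero luminescence.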
MBNL1-CUG inh = inhibitors of human MBNL1 binding to CUG repeat RNA; TR-FRET MBNL1-His/biotin-(CUG)12 binding, 665/545 ratio; Potency, µM (top dose mostly 57.5 µM), without a hit: top-dose activity change, negative = inhibition, usual class: inhibitors; Q9NR56; 0.036% of 280,000 active; active = well fitted inhibition curve with a large enough effect in the signal ratio, with a control signal flat, not every such curve was filed as active; inconclusive = small, poorly fitted or top-dose-only effect, or effect the other way, or a change in a side signal; inactive = no such curve, though single readings can be large or run the other way; the % refers to the signal ratio; note: potency is the fitted concentration of half-maximal effect; % is set by controls: 0 for no effect and ±100 for the full control effect
Target sequence (Q9NR56 whole entry, looked up): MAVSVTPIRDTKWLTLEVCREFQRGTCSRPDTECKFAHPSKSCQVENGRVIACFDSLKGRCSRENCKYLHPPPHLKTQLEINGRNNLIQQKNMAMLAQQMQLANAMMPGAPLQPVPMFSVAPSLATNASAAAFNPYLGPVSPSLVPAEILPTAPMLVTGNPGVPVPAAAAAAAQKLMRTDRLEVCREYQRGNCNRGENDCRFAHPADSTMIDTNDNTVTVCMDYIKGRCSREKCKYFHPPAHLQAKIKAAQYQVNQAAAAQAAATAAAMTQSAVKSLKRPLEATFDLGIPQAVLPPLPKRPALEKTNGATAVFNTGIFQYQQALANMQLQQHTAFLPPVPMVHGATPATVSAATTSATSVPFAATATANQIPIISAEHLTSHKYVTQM
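TR-FRET between His-tagged MBNL1 and biotin-(CUG)12 RNA, detected with Tb anti-His antibody (0.055 ng/ul) and streptavidin-XL665 (5 nM), 60 min at room temperature. Compounds titrated 92 nM to 58 uM; 665/545 nm ratio normalized to buffer and complex controls.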
Apoferritin bind = binds horse apoferritin like a general anesthetic; P02791; apoferritin/1-aminoanthracene competitive binding, fluorescence; Potency, µM (titrated, usually from 77.5 µM), for inactives: at the highest dose activity change, negative = displacement, most hits filed as inhibitors; 0.074% of 350,000 active; AID 485281; note: potency is the fitted concentration of half-maximal effect; % is set by controls: 0 for no effect and ±100 for the full control effect; nearly all actives have a fitted effect of over 20% in size
Target sequence (P02791 2-175 limits assumed): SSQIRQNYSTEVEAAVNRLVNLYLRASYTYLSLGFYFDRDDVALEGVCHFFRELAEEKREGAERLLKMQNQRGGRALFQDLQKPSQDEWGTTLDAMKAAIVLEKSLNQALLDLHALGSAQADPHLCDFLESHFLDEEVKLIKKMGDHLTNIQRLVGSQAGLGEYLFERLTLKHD
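Concentration-response curves derived by four-parameter Hill fitting of normalized fluorescence, where compounds displaced 1-AMA from 10 uM horse apoferritin following a brief 10 min room-temperature incubation; propofol titration acted as positive control.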
GLS inhibitor = blocks human kidney-isoform glutaminase activity; O94925; GLS enzymatic activity, qHTS titration; Potency, µM (titrated, usually from 45.5 µM), for the others: at the top dose activity change, negative = inhibition, actives largely listed as inhibitors; 0.21% of 410,000 active; note: potency is the fitted concentration of half-maximal effect; % is set by controls: 0 for no effect and ±100 for the full control effect
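hKGA; 45 mM KH2PO4 pH 8.2 + 0.02% Tween-20; cpd via pin tool; 1 mM Gln soln; GluOx/HRP/Amplex Red; RT 30 min; fluor. t0 & final.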
B2AR arrestin = beta2AR (human) beta-arrestin recruitment activity; 0.02% of 330,000 active; P07550; Potency, µM (series often up to 46.1 µM), for the others: top-dose activation, hits mostly activators; beta-arrestin recruitment to beta2AR, cell-based reporter;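 note: potency is the fitted concentration of half-maximal effect; 0% = DMSO controls and full agonism = EC100 isoproterenol or metaproterenol; nearly all actives have a fitted effect of over 65% in size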
MBNL1-CUG FRET = MBNL1-poly(CUG) RNA binding inhibition confirmed; shares compounds with MBNL1-CUG inh; TR-FRET MBNL1-His / biotin-(CUG)12 binding, 60 min; Potency, µM (top dose mostly 57.6 µM), for inactives: at the highest dose activity change, negative = inhibition, actives largely listed as inhibitors; 50% of 140 active
MBNL1-CUG Alpha = MBNL1-CUG RNA binding inhibition, AlphaScreen validation; shares compounds with MBNL1-CUG inh; AlphaScreen MBNL1-His / biotin-(CUG)12 binding; Potency, µM (doses to about 57.7 µM), for the others: at the top dose activity, negative = inhibition, actives largely listed as inhibitors; 30% of 140 active; AID 493205
MBNL1 HTRF CS = counter-screen for MBNL1-poly(CUG) RNA binding inhibitors; shares compounds with MBNL1-CUG inh; His-Menin/biotin-MLL peptide TR-FRET counterscreen; Potency, µM (highest dose often 57.6 µM), for the others: at the highest dose activity, negative = inhibition, hits mostly inhibitors; 20% of 120 active
An asterisk follows results filed as active; [ ] = another dose, or the depositor's remark. A selection: hits, their analogues and other compounds. The true share with any hit is near 0.35%. Unless noted, calls come from the whole dose curve; as a rule, active = well fitted curve in the direction sought with a large enough effect; inconclusive = small, poorly fitted or top-dose-only effect, or another doubt; inactive = no such curve, though single readings can be large; an effect the other way counts as inactive or inconclusive.

What do the screens show for `Cc1cc(/C=C2\C(=O)NC(=O)N(Cc3ccccc3Cl)C2=O)c(C)n1-c1ccc(C(=O)O)cc1`?
Chronic BCR inh: -12.5%; MBNL1-CUG inh: -5.4%; Apoferritin bind: -9.2%; GLS inhibitor: 133.4%; B2AR arrestin: -0.2%

Results for Oc1ccc2c3c1O[C@H]1c4[nH]c5c(c4C[C@@]4(O)[C@@H](C2)N(CC2CC2)CC[C@]314)C[C@@]1(O)[C@H]2Cc3ccc(O)c4c3[C@@]1(CCN2CC1CC1)[C@H]5O4 ?
Apoferritin bind: -3.2%; MBNL1-CUG FRET: 15.8µM*; MBNL1-CUG Alpha: 11.2µM*

What do the screens show for `Clc1ccc(C(c2ccc(Cl)cc2)n2cc[n+](CC(OCc3ccc(Cl)cc3Cl)c3ccc(Cl)cc3Cl)c2)cc1` (stereo not drawn)?
Chronic BCR inh: inconclusive; GLS inhibitor: 14.1µM*; B2AR arrestin: -0.1%

What do the screens show for `O=C1c2ccccc2C(=O)C1C(=O)C(c1ccccc1)c1ccccc1`?
GLS inhibitor: 18.0%; MBNL1-CUG FRET: inconclusive; MBNL1-CUG Alpha: inconclusive; MBNL1 HTRF CS: -25.8%

What do the screens show for `CCOC(=O)N1CCC(NC(=O)CCc2nc(C3=CCN(C)CC3)no2)CC1`?
Chronic BCR inh: 16.0%; MBNL1-CUG inh: 10µM*; Apoferritin bind: -17.4%; GLS inhibitor: -15.1%; B2AR arrestin: -0.4%; MBNL1-CUG FRET: 8.19µM*; MBNL1-CUG Alpha: 3.66µM*; MBNL1 HTRF CS: inconclusive

What do the screens show for `Cc1cc(/C=C2\C(=O)NC(=O)N(c3cccc(F)c3)C2=O)c(C)n1-c1ccc(C(=O)O)c(Cl)c1`?
Chronic BCR inh: inconclusive; MBNL1-CUG inh: 6.8%; Apoferritin bind: 6.8%; GLS inhibitor: inconclusive; B2AR arrestin: -0.3%

What do the screens show for `O=C(O)C1C2c3ccccc3C(=O)C1(C(=O)O)c1ccccc12` (stereo not drawn)?
GLS inhibitor: -4.3%

What do the screens show for `CN1CC[C@]23c4c5ccc(O)c4OC2C(O)CCC3[C@H]1C5` (stereo partly drawn)?
GLS inhibitor: 54.2%[99.4 µM]

How did CCn1nc(-c2ccccc2)nc2c(=O)n(C)c(=O)nc1-2 do in these assays?
Chronic BCR inh: inconclusive; MBNL1-CUG inh: inconclusive; Apoferritin bind: -1.4%; GLS inhibitor: 6.4%; B2AR arrestin: 0.0%; MBNL1-CUG FRET: 0.517µM*; MBNL1-CUG Alpha: 0.259µM*; MBNL1 HTRF CS: 85.9%

How did CN1C[C@H](CNC(=O)OCc2ccccc2)C[C@H]2c3cccc4c3c(cn4C)C[C@@H]21 do in these assays?
Apoferritin bind: -6.6%[29.3 µM]

Results for Clc1ccc2c(c1)C(c1ccccc1Cl)=NCc1nnc(Br)n1-2 ?
Chronic BCR inh: inconclusive; MBNL1-CUG inh: 25.1µM*; Apoferritin bind: -13.7%; GLS inhibitor: 13.2%; B2AR arrestin: 0.3%; MBNL1-CUG FRET: 16.6%; MBNL1-CUG Alpha: -6.1%; MBNL1 HTRF CS: 4.2%

How did Oc1ccc2c3c1O[C@H]1c4[nH]c5ccccc5c4C[C@@]4(O)[C@@H](C2)N(CC2CC2)CC[C@]314 do in these assays?
Chronic BCR inh: inconclusive; GLS inhibitor: -3.0%; B2AR arrestin: 0.0%

Results for COc1cc(CCN)c(OC)cc1Br ?
GLS inhibitor: -2.4%[99.4 µM]

What do the screens show for `CN1C[C@H](CNC(=O)OCc2ccccc2)C[C@@H]2c3cccc4c3c(cn4C)C[C@H]21`?
Chronic BCR inh: inconclusive; MBNL1-CUG inh: inconclusive; Apoferritin bind: 0.1%; GLS inhibitor: -6.9%; B2AR arrestin: 0.9%; MBNL1-CUG FRET: inconclusive; MBNL1-CUG Alpha: inconclusive
